Bioassay records deposited in PubChem by several laboratories.
RmlCD inh mix: mixture blocks RmlC and RmlD coupled enzyme activity. RmlC/RmlD coupled enzyme inhibition, 384-well mixture HTS. 110,000 compounds, 0.39% hits. AID 1532. inhibition, % at 5.5 µM; in the data active = inhibition above about 30%, passing the limit was not always enough; inconclusive = no clear call, values can overlap the other calls
HIV RNase H inh-1: inhibitors of HIV-1 reverse transcriptase RNase H; RT-RNase H RNA/DNA duplex cleavage, fluorescence; inhibition, % at 10 µM; 65,000 compounds, 1.9% hits; AID 565; in the data active = inhibition above about 50%
HIV RNase H inh-2: confirmation of HIV-1 reverse transcriptase RNase H inhibitors; inhibition, % at 10 µM; shares compounds with HIV RNase H inh-1; 1,000 compounds, 39% hits; Recombinant RT RNase H, fluorescent RNA/DNA duplex cleavage; AID 651; in the data active = inhibition above about 48%; inconclusive = no clear call, values can overlap the other calls
* = called active by the depositor; i = inactive; u = inconclusive; x = no result given. Shown is part of a subset that was picked to be rich in hits.

SMILES | RmlCD inh mix | HIV RNase H inh-1 | HIV RNase H inh-2
COc1ccc2[nH]c3nc(SCc4nnc(-c5ccc(C)cc5)o4)nnc3c2c1 | 9 | 60* | 8
COC(=O)/C=c1/sc2nc3ccccc3n2c1=O | 7 | -3 | x
NC(=O)c1ccccc1NC(=O)NC1CCCCC1 | 2 | x | x
O=C(c1ccc2nc3ccccc3c(=O)n2c1)N1CCN(Cc2ccc3c(c2)OCO3)CC1 | 31* | x | x
Cc1occc1-c1nnc2sc(-c3ccc(-c4ccc(Cl)cc4)o3)nn12 | x | 24 | x
CCOc1ccc(C2=Nn3c(nnc3-c3ccccc3OC)SC2)cc1 | -10 | 3 | x
O=C(NCC1c2ccccc2CCN1C(=O)CN1C(=O)c2ccccc2C1=O)C1CCCCC1 (stereo unspecified) | 8 | x | x
CN1C(=O)/C(=C/c2cn(CC(=O)N3CCCCC3)c3ccccc23)c2ccccc21 | 11 | x | x
COc1ccc(C(=O)N(Cc2nc(-c3ccc(C)cc3)no2)C2CCCCC2)cc1OC | 4 | 6 | x
COc1ccc(CCNC(=O)c2ccc3nc(-c4ccco4)c(-c4ccco4)nc3c2)cc1OC | x | 93* | 0
COc1cc(C(c2nnnn2C2CCCC2)N2CCc3ccccc3C2)ccc1O (stereo unspecified) | -7 | 51* | 22
COc1ccc(CS(=O)(=O)/C(Cl)=C(/Cl)C(=O)Nc2ccc(OC)nc2)cc1 | -15 | x | x
CC(=O)Oc1cc2cccc(OC(C)=O)c(=O)c2c(OC(C)=O)c1OC(C)=O | -3 | x | x
CCn1c(SCC(=O)Nc2nc(C)c(C(=O)OC)s2)nnc1C(C)C | -12 | 3 | x
Clc1ccc(C2C3=C(Nc4ncnn42)c2ccccc2CC3)cc1 (stereo unspecified) | 18 | x | x
CCOc1ccccc1C(=O)Nc1ccc(-c2nnc(-c3ccc(C)cc3)o2)cc1 | x | -14 | x
C=CCSc1nc2c(c(=O)[nH]c(=O)n2C)n1Cc1ccc(C)cc1 | x | 84* | 31
COC(=O)[C@@H]1C[C@H]2CC[C@H](O)C[C@H]2N1Cc1ccc(C(F)(F)F)cc1 | -7 | x | x
Cc1cccc(-c2nsc(SCC(=O)N3CCCC3)n2)c1 | 3 | 79* | 34
COc1ccccc1N(O)C1CC(=O)N(c2ccc(Br)cc2)C1=O (stereo unspecified) | -13 | 68* | 25
CC1(C)CC(=O)C(=Cc2cn(-c3ccccc3)nc2-c2ccc(Cl)cc2)C(=O)C1 | -6 | x | x
CC1CC(C)(C)NC(=S)S1 (stereo unspecified) | -7 | 78* | 52*
CCOC(=O)N1CCC(NC(=O)c2ccc3c(c2)N(Cc2ccc(C)cc2)CCS3)CC1 | -46 | x | x
O=c1cc2[nH]c3ccccc3c(=O)n2nc1-c1ccccc1 | -5 | x | x
O=C(NCc1ccco1)c1cc2cc3ccc(Cl)cc3nc2o1 | 11 | 66* | 58*
SMILES | RmlCD inh mix | HIV RNase H inh-1 | HIV RNase H inh-2
O=c1c2[nH]c3ccccc3c2ncn1CCN1CCOCC1 | 22 | 1 | x
COc1ccc(C2C(C(C)=O)=C(C)N=c3s/c(=C\c4ccco4)c(=O)n32)c(OC)c1 (stereo unspecified) | 5 | -1 | x
CC1(c2nnc(-c3ccccc3)o2)CC(c2ccncc2)=NO1 (stereo unspecified) | 0 | x | x
CCOC(=O)c1sc2nc(N3CCOCC3)c3c(c2c1N)CCCC3 | -184 | -3 | x
C#CCNC(=O)C1=C[C@H](c2cn(C(C)=O)c3ccccc23)[C@@H](CCCO)[C@H](OCC)O1 | 13 | x | x
CCOc1ccccc1C1CC(c2ccc(Br)cc2)Nc2nc(N)nn21 (stereo unspecified) | -2 | -5 | x
CC1(C)Cc2nc(N3CCOCC3)c(C#N)cc2CO1 | -40 | -8 | x
COc1ccc(N=c2ssnc2Cl)cc1 | -3 | x | x
CN(C)CCCN1C(=O)C(O)=C(C(=O)c2cc3ccccc3o2)C1c1ccccn1 (stereo unspecified) | x | -5 | x
Cc1cccn2c(=O)c3cc(C#N)c(=NC(=O)c4ccncc4)n(CCCOC(C)C)c3nc12 | u | -2 | x
COCCn1c(SCC(=O)NCc2ccc3c(c2)OCO3)nnc1-c1c[nH]c2ccccc12 | 7 | -5 | x
CCCSC(=O)N(CC)CC(=O)Nc1c(CC)cccc1CC | 8 | x | x
O=C(CCCCCn1c(=S)[nH]c2cc3c(cc2c1=O)OCO3)N1CCN(C(=O)c2ccco2)CC1 | -10 | 10 | x
CC(C)Sc1nc(-c2cccs2)nc2c1c(=O)n(C)c(=O)n2C | 8 | 74* | 90*
NC(=O)C1CCN(C(=O)CSc2nc3c(c(-c4ccccc4)n2)CCCC3)CC1 | -17 | -8 | x
Cc1cccc(NC(=O)CSc2nnc(-c3ccc(S(=O)(=O)N4CCCC4)cc3)o2)c1 | -5 | 3 | x
CC(C)OC(=O)c1nn2c(C(F)(F)F)cc(-c3ccc(Br)o3)nc2c1Br | -4 | 66* | -7
CC(C)C[C@@H](CSc1ccc(Br)cc1)N1CCN(CC(C)C)CCC1=O | 7 | x | x
CCOC(=O)c1c(NC(=O)c2ccc(Cl)s2)sc(C)c1C | -107 | 20 | x
CCn1c(=S)sc2nc(C)sc21 | 4 | 84* | 46
O=C1N[C@@H](Cc2cn(S(=O)(=O)c3c(F)c(F)c(F)c(F)c3F)c3ccccc23)C(=O)N[C@H]1Cc1ccccc1 | -12 | x | x
CCC(=O)NC(=S)N1CCN(c2ccc([N+](=O)[O-])cc2Cl)CC1 | 4 | x | x
CCOC(=O)C1CCCN(C(=O)Cn2sc3nc(C)cc(C)c3c2=O)C1 (stereo unspecified) | 5 | 85* | 51*
CCOC(=O)c1c(C)[nH]c(C(=O)CSc2nc3ccccc3o2)c1C | 4 | 90* | 69*
CCn1c(=O)c(C(=O)Nc2nc3ccccc3[nH]2)c(O)c2ccccc21 | -3 | 75* | x
SMILES | RmlCD inh mix | HIV RNase H inh-1 | HIV RNase H inh-2
O=C(Nc1nnc(C2CC2)o1)c1ccc(S(=O)(=O)N2CCCc3ccccc32)cc1 | x | 2 | x
Cc1sc2nc(SCC(=O)NCc3ccco3)n(C)c(=O)c2c1C | -2 | -7 | x
Cc1ccc(-c2cccc(C3CC=CC4C3C(=O)N(Cc3ccccc3)C4c3ccc(C(F)(F)F)cc3)c2)cc1 (stereo unspecified) | -11 | x | x
CC1(C)Cc2[nH]c(=S)c(C#N)cc2CO1 | -2 | 70* | 65*
CC(C)CNC(=O)c1coc(=O)c(Br)c1 | 4 | x | x
O=C(CSCc1ccccc1Cl)NNC(=S)Nc1ccccc1 | -19 | x | x
Oc1ccc(Nc2nc(-c3ccc4ccccc4c3)cs2)cc1 | 95 | x | x
CC(C)c1nnc(NC(=O)c2c(O)c3cccc4c3n(c2=O)CC4)s1 | x | -21 | x
CCOC(=O)c1c(NC(=O)c2csc(C)c2)sc(C(C)=O)c1C | x | -11 | x
S=C(c1ccc(-c2ccc(Cl)c(Cl)c2)o1)N1CCOCC1 | 8 | 66* | 0
CCN1CCN(c2ccc(NC(=O)C(C)C)cc2Cl)CC1 | -7 | x | x
CCOC(=O)c1sc(NC(=O)CSc2n[nH]c(-c3ccccc3)n2)c(C#N)c1C | x | 83* | 62*
COc1ccc(C(=O)NC(NC(=S)Nc2ccc(S(N)(=O)=O)cc2)C(Cl)(Cl)Cl)cc1 (stereo unspecified) | 4 | x | x
CCOC(=O)c1c(N)n(Cc2ccco2)c2nc3ccccc3nc12 | 72 | -4 | x
Cc1ccc(C2C(C#N)=C(N)SC(N)=C2C#N)c(C)c1 | -29 | 83* | 4
COC(=O)c1onc(-c2c(C)cc(C)cc2C)c1C(=O)OC | 5 | x | x
S=C(Nc1ccc(Cl)cc1)N1CCOCC1 | -13 | x | x
